# Reference: PubChem BioAssay (NCATS)
# Where “and” joins values, the source holds several entries; their conditions need not be identical. Equal entries are not always repeated. Calls of active or inactive are those of the source. Calls come from the whole dose curve; as a rule, active = well fitted activation curve with a large enough effect; inconclusive = small, poorly fitted or top-dose-only effect; inactive = no such curve, though single readings can be large or run the other way.
# Target: Cytochrome P450 3A4 (Homo sapiens) (UniProt P08684)
# Sequence (P08684 whole entry, looked up): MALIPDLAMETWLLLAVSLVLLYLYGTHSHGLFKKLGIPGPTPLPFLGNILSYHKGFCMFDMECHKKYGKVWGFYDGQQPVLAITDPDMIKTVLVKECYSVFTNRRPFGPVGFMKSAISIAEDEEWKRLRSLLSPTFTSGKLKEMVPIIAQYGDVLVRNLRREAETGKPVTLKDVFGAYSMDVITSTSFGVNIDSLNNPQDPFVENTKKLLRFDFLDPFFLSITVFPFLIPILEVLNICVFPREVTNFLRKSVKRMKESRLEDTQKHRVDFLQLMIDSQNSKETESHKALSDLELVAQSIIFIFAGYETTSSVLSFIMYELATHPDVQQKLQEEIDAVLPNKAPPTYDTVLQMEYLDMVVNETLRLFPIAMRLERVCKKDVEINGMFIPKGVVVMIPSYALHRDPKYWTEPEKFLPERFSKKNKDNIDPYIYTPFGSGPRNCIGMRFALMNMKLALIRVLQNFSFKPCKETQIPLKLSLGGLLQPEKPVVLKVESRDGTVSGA
# Experiment: qHTS Assay for Activators of Cytochrome P450 3A4 (AID 885); note: nearly all actives have a fitted effect of over 65% in size
# Conditions: recombinant CYP3A4, Luciferin-PPXE luminescence, 60 min; series mostly up to 57.1 µM
# How it was run: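 Luminescent readout of luciferin formed from 25 uM Luciferin-PPXE (KM level) by 20 nM CYP3A4 in 200 mM KPO4, with 60 min NADPH-driven reaction at room temperature after 10 min compound exposure. Ketoconazole (57 uM) defined 100% inhibition.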
Compound,"activity change, positive = activation",Potency
Cc1cc2c(nc1C)CCCN2C[C@H](C)O/N=C1/[C@H]2O[C@@H]2[C@@H](O)[C@H]2[C@H]1CCn1c(=O)n(-c3ccccc3)c(=O)n12,-35.6% [at 11.4 µM] (inactive),
CO[C@@H]1COC(=O)[C@H](COCc2ccccc2)NC(=O)C/C=C\[C@@H](C)[C@H](OC)COC(=O)[C@@H](C)NC(=O)C/C=C\[C@H]1C,-36.6% [at 11.4 µM] (inactive),
COC(=O)[C@@H]1CC[C@H](C)[C@@H](c2ccc(C)cc2)N1C(=O)c1ccc(/C=N\O[C@@H](C)CN2CCCCc3nc(C)c(C)cc32)cc1,-36.1% [at 11.4 µM] (inactive),
CC(C)CO/N=C1/C[C@@H](O)[C@@H](O)[C@@H]2[C@@H]3C(=O)N(Cc4ccc5c(c4)OCO5)C(=O)[C@H]3CC[C@@H]12,-50.2% [at 11.4 µM] (inactive),
CO[C@H]1COC(=O)[C@H]2CCCN2C(=O)C/C=C\[C@@H](C)[C@H](OC)COC(=O)C/C=C\[C@@H]1C,-32.7% [at 11.4 µM] (inactive),
C#CCCCO/N=C1/C[C@@H](O)[C@@H](O)[C@@H]2[C@@H]3C(=O)N(C[C@@H]4CCCO4)C(=O)[C@H]3CC[C@@H]12,-39.4% [at 11.4 µM] (inactive),
CO[C@H]1COC(=O)C/C=C\[C@H](C)[C@H](OC)COC(=O)[C@@H](C)COC(=O)C/C=C\[C@@H]1C,-30.8% [at 11.4 µM] (inactive) and -38.4% [at 11.4 µM] (inactive),
Cn1c(N)c(C(=O)COC(=O)c2ccnc3ccccc23)c(=O)n(C)c1=O,,inactive
N#Cc1ccc(C23CC4(C2)[C@H](CN(P(=O)(c2ccccc2)c2ccccc2)[C@@H]4c2ccccc2)C3c2ccc(Cl)nc2)cc1 (stereo not given in full),,inactive
CC(=O)OC[C@@H]1O[C@H](CCO/N=C(\C)CCN2CCCc3nc(C)c(C)cc32)C=C[C@@H]1OC(C)=O,-42.6% [at 11.4 µM] (inactive),
O=C(N/N=C1/C[C@@H](O)[C@@H](O)[C@@H]2[C@H]3C(=O)N(c4ccc(F)cc4F)C(=O)[C@@H]3CC[C@H]12)OCc1ccccc1,-37% [at 11.4 µM] (inactive),
O=C1CCCC=C1[C@@H](O)COCc1ccccc1,-31.3% [at 11.4 µM] (inactive),
CO[C@@H]1COC(=O)C/C=C\[C@@H](C)[C@H](OC)COC(=O)[C@H](COCc2ccccc2)NC(=O)C/C=C\[C@H]1C,-41.7% [at 11.4 µM] (inactive),
CO[C@H]1COC(=O)[C@H]2CCCN2C(=O)C/C=C\[C@@H](C)[C@H](OC)COC(=O)[C@@H](OCc2ccccc2)/C=C\[C@@H]1C,-30.9% [at 11.4 µM] (inactive),
N#Cc1ccc(C23CC4(C2)[C@H](CN(Cc2ccc(-c5ccccc5)cc2)[C@@H]4c2ccccc2)C3c2ccccc2)cc1 (stereo not given in full),,inactive
FC(F)(F)c1ccc(CN2C[C@@H]3C(c4ccc(C(F)(F)F)cc4)C4(c5cccnc5)CC3(C4)[C@H]2c2ccccc2)cc1 (stereo not given in full),,inactive
COC(=O)N1C2(C=CC1(C)C(=O)NCc1ccc(N(C)C)cc1)CCCCC2 (stereo not given),,inactive
FC(F)(F)c1ccc(C2[C@H]3CN(Cc4ccc(-c5ccccc5)cc4)[C@H](c4ccccc4)C34CC2(c2cccnc2)C4)cc1 (stereo not given in full),,inactive
COC(=O)[C@@H]1C[C@@]2(O)[C@H](O)[C@H](O)[C@H](O)C[C@H]2N1Cc1ccc(-c2ccccc2)cc1,,inactive
FC(F)(F)c1ccc(CN2C[C@@H]3C(c4ccccc4)C4(c5ccccc5)CC3(C4)[C@H]2c2ccccc2)cc1 (stereo not given in full),,inactive
C/C(CCN1CCc2nc(-c3ccccc3)c(-c3ccccc3)cc2C1)=N\OC[C@@H](O)[C@@H]1O[C@@H]2OC(C)(C)O[C@@H]2[C@H]1O,-41.3% [at 11.4 µM] (inactive),
C[C@H]1CC[C@H]2C(=O)N3[C@H](c4ccc(Br)cc4)[C@@H](C)CC[C@H]3C(=O)N2[C@@H]1c1ccc(Br)cc1,-43.1% [at 11.4 µM] (inactive),
CO[C@H]1COC(=O)[C@@H](Cc2ccccc2)NC(=O)[C@@H](C)COC(=O)C/C=C\[C@@H]1C,-36.9% [at 11.4 µM] (inactive),
Cc1ccc(S(=O)(=O)N[C@H]2COC(=O)[C@@H](C)COC(=O)[C@H](C)NC(=O)C/C=C\[C@H]2C)cc1,-40.2% [at 11.4 µM] (inactive),
CO[C@@H]1COC(=O)C/C=C\[C@@H](C)COC(=O)[C@H](Cc2ccccc2)NC(=O)C/C=C\[C@H]1C,-39.1% [at 11.4 µM] (inactive),
